Results on 8 molecules are retold here after PubChem BioAssay (Tox21).

Unmarked numbers belong to inactive results. Inconclusive results are not listed. Active and inactive are the calls of the source. Unless noted, calls follow the shape of the full dose curve.

Assay [1] is described as follows: Nuclear factor erythroid 2-related factor 2/antioxidant responsive element (Nrf2/ARE) small molecule agonists: qHTS cell viability counter screen in human keratinocytes (AID 1919968; active = well fitted curve in the direction sought with a large enough effect in the repeat runs; an effect the other way counts as inactive or inconclusive; also: nearly all actives have a fitted effect of over 55% in size; also: potency is read from the fitted curve at half-maximal effect). The method in brief: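 Cells of the KeratinoSens line were plated at 1,500 per well and left for 5 h before compound transfer from DMSO stocks. After a 23 h incubation (37 C, 5% CO2), CellTiter-Fluor was added. Signal was taken as fluorescence intensity 1 h later.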

A short description of assay [2]: Nuclear factor erythroid 2-related factor 2/antioxidant responsive element (Nrf2/ARE) small molecule agonists: luciferase reporter gene qHTS assay in human keratinocytes (AID 1919969; also: nearly all actives have a fitted effect of over 35% in size; also: potency is read from the fitted curve at half-maximal effect). (A reporter such as luciferase makes a cellular process visible.)
Assay [3] deals with Gonadotropin-releasing hormone receptor (Homo sapiens) (UniProt P30968). Nature of the assay: Human gonadotropin-releasing hormone receptor (GnRHR) small molecule agonists, calcium flux assay in GnRHR-HEK293 cells (AID 1920063). Also: nearly all actives have a fitted effect of over 35% in size. Also: potency is read from the fitted curve at half-maximal effect. In outline: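 Compounds dissolved in DMSO are pin-transferred onto dye-loaded GnRHR-HEK293 cells, which were seeded 18 h before at 37 C/5% CO2. Calcium signal is read as fluorescence intensity at 1 s intervals for 3 min.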
(Calcium flux is commonly read through the fluorescence of an indicator in the cells.)

In assay [4] the target is KiSS-1 receptor (Homo sapiens) (UniProt Q969F8). The assay is described as follows: Human kisspeptin (KISS1R) small molecule agonists, calcium flux assay in KISS1R-HEK293 cells (AID 1920064; active = well fitted curve in the direction sought with a large enough effect in the repeat runs; an effect the other way counts as inactive or inconclusive; also: potency is read from the fitted curve at half-maximal effect). The method in brief:
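Cell line: HEK293, stable human KISS1R. Dye loading 1 h at 37 C after 18 h culture. Read: kinetic fluorescence, 480/540 nm, 3 min at 1 s intervals.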

Assay [5] can be described thus: G protein-coupled receptor (GPCR) small molecule agonists, calcium flux assay: HEK293 wild type cell line counter screen (AID 1920065). In outline: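 Tox21 10K compounds, 15 concentrations each in triplicate, pin-transferred in DMSO onto dye-loaded cells; kinetic read at 480/540 nm for 3 min, 1 s intervals.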
The nature of assay [6]: p53 small molecule agonists, cell-based qHTS assay: qHTS cell viability counter screen (AID 1963581). Also: nearly all actives have a fitted effect of over 45% in size. In outline:
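ATP content measured by luminescence in HCT-116 p53RE-bla cells treated 16 h at 37 C, same wells as the reporter screen.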

Assay [7] is described as follows: p53 small molecule agonists, cell-based qHTS assay (AID 1963582; active = well fitted activation curve with a large enough effect in the signal ratio in the repeat runs, not every such curve was filed as active; the % refers to the signal ratio). In outline: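 16 h compound exposure (37 C) of p53 response element–bla cells, preceded by 5 h recovery at 37 C/5% CO2; read-out via LiveBLAzer B/G FRET substrate, 2 h RT, fluorescence intensity.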
Assay [8] concerns the target 5-hydroxytryptamine receptor 2A (Homo sapiens) (UniProt P28223). The assay is described as follows: 5-hydroxytryptamine receptor 2A (HTR2A) small molecule antagonists, cell-based qHTS assay (AID 1963586). Also: nearly all actives have a fitted effect of over 45% in size. In outline:
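CHO cells stably expressing human HTR2A were plated for 18 h at 37 C, then loaded with calcium dye for 1 h. Compounds were preincubated 5 min at room temperature before DOI (4 nM solution) was added. Kinetic fluorescence was read for 3 min.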
A general note: qHTS replaces the single test concentration by a dilution series.

The target in assay [9] is Muscarinic acetylcholine receptor M1 (Homo sapiens) (UniProt P11229). Nature of the assay: Cholinergic receptor muscarinic 1 (CHRM1) small molecule antagonists, cell-based qHTS assay (AID 1963588). Also: nearly all actives have a fitted effect of over 40% in size. The method in brief: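 Compounds were tested at 15 concentrations in three independent runs. Dye-loaded CHRM1-CHO cells were exposed 5 min at room temperature before stimulation by acetylcholine added at 50nM. Intracellular calcium was read kinetically on FDSS for 3 min.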

A short description of assay [10]: cAMP Responsive Elements (CRE) small molecule agonists, cell-based qHTS assay (AID 1963590). The method in brief: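 HEK 293T cells stably bearing CRE-bla were plated at 2,000 cells per well and rested 18 h. Compounds, positive controls or DMSO were added for 3 h at 37 C. LiveBLAzer B/G substrate was then loaded for 2 h at room temperature.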
Assay [11] deals with Beta-2 adrenergic receptor (Homo sapiens) (UniProt P07550). Nature of the assay: Adrenergic beta2 receptor (ADRB2) small molecule antagonists, cell-based qHTS assay (AID 1963592). Also: series mostly up to about 92 µM; nearly all actives have a fitted effect of over 50% in size. The method in brief:
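Assay format: CHO-ADRB2 cells, 18-20hr seeding at 37C/5% CO2, then compound plus 1nM isoproterenol agonist mix for 0.5hr RT. Homogeneous time-resolved fluorescence cAMP detection after 1hr, expressed as 665/615 nm ratio.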

Assay [12] deals with D(2) dopamine receptor (Homo sapiens) (UniProt P14416). Nature of the assay: Dopamine D2 receptor (DRD2) small molecule agonists, cell-based qHTS assay (AID 1963594). Also: nearly all actives have a fitted effect of over 35% in size. In outline:
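cAMP accumulation in DRD2-HEK293 cells measured by HTRF after 1 h detection; compounds added 10 min before NKH477 (200nM […]) forskolin-analogue stimulation, 30 min at room temperature, with Ro20-1724 present at 0.1 mM final.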

Assay [13] in a line: p53 small molecule agonists, cell-based qHTS assay with rat liver microsomes: qHTS cell viability counter screen (AID 1963580). Also: nearly all actives have a fitted effect of over 45% in size. In outline: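 Cytotoxicity counter screen: intracellular ATP read by CellTiter-Glo luminescence in the p53 reporter wells. HCT-116 p53RE-bla cells were treated for 16 h at 37 C alongside rat liver microsomes and NADPH, each 0.5 mg/mL final.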
Assay [14] addresses Muscarinic acetylcholine receptor M1 (Homo sapiens) (UniProt P11229). The assay is described as follows: Cholinergic receptor muscarinic 1 (CHRM1) small molecule agonists, cell-based qHTS assay (AID 1963589). Also: nearly all actives have a fitted effect of over 35% in size. Also: potency is read from the fitted curve at half-maximal effect. The method in brief:
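Homogeneous fluorescence calcium flux, agonist mode. Human M1-expressing CHO cells; compound dosed at 15 concentrations, three independent runs; signal sampled every 1 sec.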

Assay [15] concerns the target Beta-2 adrenergic receptor (Homo sapiens) (UniProt P07550). The assay is described as follows: Adrenergic beta2 receptor (ADRB2) small molecule agonists, cell-based qHTS assay (AID 1963593).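 Also: CHO cells stably overexpressing human ADRB2.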 The method in brief: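 CHO cells stably over-expressing ADRB2 were plated overnight at 37C, then dosed with compounds plus a stimulation mix containing 100uM IBMX and 25uM Ro-20-1724 for 0.5hr at room temperature. cAMP was measured by HTRF competition, 1hr.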

The target in assay [16] is D(2) dopamine receptor (Homo sapiens) (UniProt P14416). The assay is described as follows: Dopamine D2 receptor (DRD2) small molecule antagonists, cell-based qHTS assay (AID 1963595; active = well fitted inhibition curve with a large enough effect in the signal ratio in the repeat runs, with a control signal flat; the % refers to the signal ratio). In outline:
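Readout: HTRF cAMP, cAMP-d2 competing with cellular cAMP for anti-cAMP cryptate, read after 1 h. Cells: DRD2-HEK293. Conditions: 0.1 mM Ro20-1724, 12 nM quinpirole, 200 nM NKH477, 30 min RT.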

Assay [17] addresses 5-hydroxytryptamine receptor 2A (Homo sapiens) (UniProt P28223). Nature of the assay: 5-hydroxytryptamine receptor 2A (HTR2A) small molecule agonists, cell-based qHTS assay (AID 1963587). Also: nearly all actives have a fitted effect of over 30% in size. Also: potency is read from the fitted curve at half-maximal effect. The method in brief:
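Kinetic calcium-flux fluorescence (2 min, 1 sec intervals) after compound addition in agonist mode. HTR2A-CHO cells were cultured 18 h, then dye-loaded 1 h at 37 C.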

A short description of assay [18]: p53 small molecule agonists, cell-based qHTS assay with rat liver microsomes (AID 1963578). In outline:
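p53RE-bla cells were exposed to compounds together with rat liver microsomes (0.5 mg/mL final) and NADPH (0.5 mg/mL final) for 16 h at 37 C, then read by LiveBLAzer beta-lactamase fluorescence after 2 h at room temperature.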

Assay [19] can be described thus: p53 small molecule agonists, cell-based qHTS assay with human liver microsomes: qHTS cell viability counter screen (AID 1963579). Also: nearly all actives have a fitted effect of over 45% in size. In outline: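 p53RE-bla cells (4,000/well) were pre-incubated 5 h at 37 C, then given compounds in DMSO plus human liver microsomes (0.5 mg/mL final) and NADPH (0.5 mg/mL final) for 16 h at 37 C. Viability was read by CellTiter-Glo luminescence.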

The nature of assay [20]: cAMP Responsive Elements (CRE) small molecule antagonists, cell-based qHTS assay (AID 1963591; active = well fitted inhibition curve with a large enough effect in the signal ratio in the repeat runs, not every such curve was filed as active; the % refers to the signal ratio). In outline:
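First, CRE-bla HEK293T cells settled 18 h at 37 C. Next, compound and 0.25 uM final NKH477 were applied for 3 h. Last, LiveBLAzer B/G substrate was loaded for 2 h at room temperature.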

5-hydroxytryptamine receptor 2A (Homo sapiens), sequence (P28223 whole entry, looked up): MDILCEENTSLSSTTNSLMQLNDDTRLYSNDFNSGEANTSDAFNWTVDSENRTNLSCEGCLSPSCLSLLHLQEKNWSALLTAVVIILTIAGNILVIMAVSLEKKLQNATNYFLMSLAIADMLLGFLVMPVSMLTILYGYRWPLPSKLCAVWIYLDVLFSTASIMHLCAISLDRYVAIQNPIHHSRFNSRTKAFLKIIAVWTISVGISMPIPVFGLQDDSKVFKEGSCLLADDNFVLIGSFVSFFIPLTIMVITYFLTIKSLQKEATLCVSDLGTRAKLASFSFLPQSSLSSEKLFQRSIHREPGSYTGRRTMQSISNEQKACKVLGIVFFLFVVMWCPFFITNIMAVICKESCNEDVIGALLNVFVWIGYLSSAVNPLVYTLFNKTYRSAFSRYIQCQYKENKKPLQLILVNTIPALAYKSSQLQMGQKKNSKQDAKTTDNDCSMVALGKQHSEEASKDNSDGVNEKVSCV
D(2) dopamine receptor (Homo sapiens), sequence (P14416 whole entry, looked up): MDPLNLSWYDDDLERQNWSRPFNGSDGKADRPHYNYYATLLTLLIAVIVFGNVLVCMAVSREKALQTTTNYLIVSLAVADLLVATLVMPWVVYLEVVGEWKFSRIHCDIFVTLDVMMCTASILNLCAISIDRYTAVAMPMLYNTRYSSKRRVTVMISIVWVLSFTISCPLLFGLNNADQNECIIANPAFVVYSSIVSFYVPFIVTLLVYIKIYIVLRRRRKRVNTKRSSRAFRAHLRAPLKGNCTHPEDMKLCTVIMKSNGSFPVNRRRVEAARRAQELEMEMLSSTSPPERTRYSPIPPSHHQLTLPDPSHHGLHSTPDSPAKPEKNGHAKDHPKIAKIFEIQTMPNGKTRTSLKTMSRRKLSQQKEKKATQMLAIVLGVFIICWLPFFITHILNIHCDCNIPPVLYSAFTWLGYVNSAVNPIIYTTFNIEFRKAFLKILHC
Beta-2 adrenergic receptor (Homo sapiens), sequence (P07550 whole entry, looked up): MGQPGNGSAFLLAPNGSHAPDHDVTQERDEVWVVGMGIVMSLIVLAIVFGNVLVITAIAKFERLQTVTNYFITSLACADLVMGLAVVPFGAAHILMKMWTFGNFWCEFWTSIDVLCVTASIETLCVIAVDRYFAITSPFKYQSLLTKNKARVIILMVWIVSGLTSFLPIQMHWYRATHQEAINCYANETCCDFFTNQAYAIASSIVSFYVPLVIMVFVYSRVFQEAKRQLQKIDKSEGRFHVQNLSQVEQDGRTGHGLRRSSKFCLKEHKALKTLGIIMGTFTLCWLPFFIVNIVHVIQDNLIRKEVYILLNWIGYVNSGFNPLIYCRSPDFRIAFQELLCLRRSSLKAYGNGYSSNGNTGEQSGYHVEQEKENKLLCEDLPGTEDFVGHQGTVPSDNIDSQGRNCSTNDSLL
KiSS-1 receptor (Homo sapiens), sequence (Q969F8 whole entry, looked up): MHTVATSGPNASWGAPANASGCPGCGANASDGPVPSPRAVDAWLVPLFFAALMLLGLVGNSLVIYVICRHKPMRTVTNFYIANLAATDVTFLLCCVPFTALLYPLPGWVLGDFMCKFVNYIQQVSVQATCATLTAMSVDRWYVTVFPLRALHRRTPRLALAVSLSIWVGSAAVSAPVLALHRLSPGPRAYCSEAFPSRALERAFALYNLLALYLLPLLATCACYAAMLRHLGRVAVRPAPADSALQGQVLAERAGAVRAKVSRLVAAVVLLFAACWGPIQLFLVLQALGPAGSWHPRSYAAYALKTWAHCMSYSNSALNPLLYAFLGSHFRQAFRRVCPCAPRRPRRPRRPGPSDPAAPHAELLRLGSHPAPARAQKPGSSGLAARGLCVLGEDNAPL
Gonadotropin-releasing hormone receptor (Homo sapiens), sequence (P30968 whole entry, looked up): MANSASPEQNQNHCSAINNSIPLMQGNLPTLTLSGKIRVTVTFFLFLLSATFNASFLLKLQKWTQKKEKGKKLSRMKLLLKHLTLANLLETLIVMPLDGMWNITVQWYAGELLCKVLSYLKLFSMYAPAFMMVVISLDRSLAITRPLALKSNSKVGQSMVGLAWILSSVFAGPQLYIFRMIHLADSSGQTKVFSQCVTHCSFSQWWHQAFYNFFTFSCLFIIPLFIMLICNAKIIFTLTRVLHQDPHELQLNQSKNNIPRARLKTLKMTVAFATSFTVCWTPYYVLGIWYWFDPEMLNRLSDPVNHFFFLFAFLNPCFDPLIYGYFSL
Muscarinic acetylcholine receptor M1 (Homo sapiens), sequence (P11229 whole entry, looked up): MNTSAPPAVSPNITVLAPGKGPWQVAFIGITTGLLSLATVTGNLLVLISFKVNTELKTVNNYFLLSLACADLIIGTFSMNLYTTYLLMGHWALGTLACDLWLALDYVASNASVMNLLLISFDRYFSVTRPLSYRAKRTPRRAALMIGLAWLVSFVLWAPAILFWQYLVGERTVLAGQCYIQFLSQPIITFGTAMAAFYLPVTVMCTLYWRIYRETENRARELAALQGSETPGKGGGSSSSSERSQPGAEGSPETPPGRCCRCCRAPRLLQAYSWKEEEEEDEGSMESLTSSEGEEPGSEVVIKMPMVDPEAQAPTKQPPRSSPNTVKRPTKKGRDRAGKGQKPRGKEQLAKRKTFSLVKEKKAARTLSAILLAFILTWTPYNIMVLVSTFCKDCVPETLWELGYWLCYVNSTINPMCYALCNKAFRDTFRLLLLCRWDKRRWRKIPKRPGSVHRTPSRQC

In the case of `CCOc1ccc2nc(N)sc2c1`, the Potency result in assay [1], in [2], in [3], in assay [4], in assay [5] and in [6] was “inactive” in each case. Further, the Potency result in assay [7], in [8], in [9], in assay [10], in assay [11] and in assay [12] was “inactive” each time.

For the molecule `CCCCC[Si](OCC)(OCC)OCC`, the Potency entry in assay [1], in assay [2], in [3], in assay [4], in assay [5] and in assay [13] was “inactive” each time. The Potency entry in assay [8], in assay [9], in [14], in assay [10], in assay [11] and in assay [15] was “inactive” throughout. Further, the Potency result in assay [12] and in assay [16] was “inactive” throughout.

As for `COc1ccc(/C=C/C(=O)c2ccc(OC)cc2OC)cc1`, the Potency result in assay [1], in [3], in [4], in assay [5], in assay [6] and in assay [8] was “inactive” in each case. Moreover, the Potency result in [17], in [9], in assay [14], in [11], in assay [12] and in assay [16] was “inactive” each time. Moreover, in [2], the Potency was 29.8 µM (active).

For `CCN(CC)c1ccc2c(c1)Oc1cc(N(CC)CC)ccc1C21OC(=O)c2ccccc21`, the Potency in assay [1] was 9.44 µM (active); in assay [3], 19 µM (active); in [4], 23.9 µM (active); in assay [17], 21.3 µM (active); in assay [14] it was 23.9 µM (active). The Potency entry in assay [2], in assay [18], in assay [19], in assay [13], in assay [7] and in assay [9] was “inactive” in each case. Further, the Potency entry in assay [10], in assay [20] and in assay [16] was “inactive” each time.

Consider `BrCCOc1ccccc1`, for which the Potency entry in assay [1], in assay [2], in assay [3], in assay [4], in [5] and in assay [6] was “inactive” each time. Further, the Potency result in assay [8], in assay [17], in assay [9], in assay [14], in assay [10] and in assay [20] was “inactive” each time. In addition, the Potency result in assay [11], in assay [12] and in [16] was “inactive” throughout.

In the case of `CCc1cccc2c(CCO)c[nH]c12`, the Potency result in assay [1], in assay [2], in assay [3], in [4], in assay [18] and in assay [13] was “inactive” in each case. The Potency entry in assay [6], in assay [7], in assay [8], in assay [17], in [9] and in assay [14] was “inactive” throughout. Besides, the Potency entry in [10], in assay [20], in assay [11], in assay [15], in [12] and in assay [16] was “inactive” each time.

As for `C[C@@H](C1=C(CCN(C)C)Cc2ccccc21)c1ccccn1`, the Potency result in assay [1], in assay [2], in assay [3], in assay [4], in assay [5] and in [13] was “inactive” each time. The Potency entry in [8], in assay [17], in assay [14], in assay [10], in assay [20] and in assay [11] was “inactive” each time. For the same molecule, the Potency entry in assay [16] is “inactive”.

`c1ccccc1`: the Potency result in assay [1], in [2], in [3], in assay [4], in assay [5] and in [8] was “inactive” throughout. The Potency entry in assay [9], in [14], in assay [10], in [20], in [11] and in assay [12] was “inactive” each time. Also, the Potency entry in [16] was “inactive”.
